This note sets out measurements from PubChem BioAssay (NCI).

Assay in all cases: NCI-60 one-dose screen, 48 h (100 = growth as untreated, 0 = no growth, -100 = all killed)
Conditions in all cases: 10 µM

The test system of experiment [1] is NCI-H23 lung.
Experiment [2] has as its system NCI-H226 lung.
Experiment [3] concerns NCI-H322M lung.
Experiment [4] concerns HOP-62 NSCLC.
Experiment [5] concerns NCI-H460 lung.
The subject of experiment [6] is HOP-92 NSCLC.
For experiment [7], the system named is NCI-H522 lung.
Experiment [8] has as its system A549/ATCC NSCLC.
For experiment [9], the system named is 786-0 renal.
The subject of experiment [10] is COLO 205 colon.

Molecules are shown by their SMILES. About 83,000 compounds went through this panel and 20% of them were active in at least one assay; those are over-represented in the sample as a whole.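 In brief: 96-well plates, 48 h treatment, single concentration, percent growth endpoint.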 Unmarked numbers belong to inactive results. Active and inactive are the calls of the source. How the source made its calls: active means growth percent below 10; inactive means the rest.

On to `Cc1ccc(C(=O)N/C(=C2/OCCN2C)[P+](c2ccccc2)(c2ccccc2)c2ccccc2)cc1`, for which the growth in [1] was 85.1%; in experiment [2] it was 92.9%; in experiment [3], 100%; in [4], 96.9%; in experiment [5] it was 83.8%; in [6] it was 60.3%. Further, the growth in experiment [7] was 57.8%; in [8] it was 97.8%; in experiment [9], 103%; in [10], 57.9%.
Regarding `O=C(NC(=S)N1CCN(c2ncnc3c2cnn3-c2ccccc2)CC1)c1ccc(Cl)cc1`, the growth in experiment [1] was 55.5%; in [2], 52.3%; in experiment [3], 66.8%; in [4] it was -2.01% (active); in [5] it was 53.3%; in experiment [6], 14.7%. Moreover, the growth in experiment [7] is 38%; in experiment [8], 54.3%; in experiment [9], 27.8%; in [10] it was 77.4%.
`Cc1ccc(C(C)C)cc1NC(=O)c1ccccc1N(C)C`: the growth in [1] was 82.4%; in [2], 99.3%; in experiment [3], 82.7%; in experiment [4], 97.1%; in experiment [5], 102%; in [6], 73.8%. Also, the growth is 78.3% in [7], 82.2% in experiment [8], 81.7% in experiment [9] and 105% in experiment [10].
As for `COc1ccc(Nc2nc(N)n(Cc3cccc(Br)c3)n2)cc1`, the growth is 0.552% (active) in experiment [1]; 10% in experiment [2]; 27.7% in experiment [3]; 35.1% in [4]; -17.6% (active) in experiment [5]; -36.9% (active) in [6]. The growth in experiment [7] was -20.9% (active); in experiment [8] it was 19.6%; in experiment [9] it was -9.25% (active); in [10] it was -46.6% (active).
For the compound `Cc1ccc(/C=C(\C#N)n2nnc3c(F)cccc32)cc1`, the growth is 14.7% in [1]; 16.8% in experiment [2]; 10.1% in experiment [3]; 17.8% in experiment [4]; 3.45% (active) in experiment [5]; -4.81% (active) in experiment [6]. Further, the growth in experiment [7] was 1.65% (active); in experiment [8], -3% (active); in experiment [9], 38.5%; in [10], -70.6% (active).
For the compound `O=C(c1ccc(Cl)cc1)C1[C@H](c2ccccc2Br)[C@@H](c2ccccc2)NC12C(=O)Nc1ccccc12` (stereo not given in full), the growth was 6.15% (active) in [1]; 21.9% in experiment [2]; 42.1% in experiment [3]; 43.6% in experiment [4]; 0.679% (active) in experiment [5]; 14% in [6]. For the same compound, the growth was -3.71% (active) in experiment [7], 20.4% in experiment [8], 16.3% in experiment [9] and -42.4% (active) in experiment [10].
As to `Cc1ccc(-c2nc3ccc(C(=O)N=Nc4c(O)[nH]c5ccc([N+](=O)[O-])cc45)cc3[nH]2)cc1`, the growth was 64.6% in experiment [1]; 45.4% in experiment [2]; 105% in experiment [3]; 88.5% in [4]; 103% in experiment [5]; 44.3% in experiment [6]. Further, the growth in [7] is 78.3%; in [8], 98%; in experiment [9], 85.2%; in experiment [10] it was 70.9%.
In the case of `CC(C)Sc1nc(NC2CC2)c(C#N)c(-c2ccccc2)n1`, the growth in [1] is 75.5%; in experiment [2], 22.4%; in experiment [3] it was 77.4%; in [4], 33.9%; in [5] it was 75.1%; in experiment [6], 58.4%. For the same compound, the growth in [7] was 60.9%; in [8], 48.6%; in experiment [9], 28.5%; in [10], 90.5%.
As to `COc1cccc(-c2ccnc(/N=C(\N)Nc3ccc(S(=O)(=O)Nc4nc(C)cc(C)n4)cc3)n2)c1`, the growth in experiment [1] was 98.2%; in experiment [2], 80.3%; in experiment [3] it was 107%; in experiment [4], 84.6%; in experiment [5], 106%; in experiment [6], 106%. Moreover, the growth in experiment [7] is 91.5%; in experiment [8], 102%; in experiment [9], 101%; in experiment [10], 114%.
With `COc1ccc(-c2nc(-c3ccccc3)c(-c3ccccc3)n2-c2ccc(S(=O)(=O)Nc3ncccn3)cc2)cc1OC`, the growth in experiment [1] is 94.8%; in experiment [2] it was 75.1%; in [3], 77.4%; in experiment [4], 76.9%; in [5] it was 95.6%; in experiment [6] it was 56.6%. Also, the growth in experiment [7] was 89%; in [8], 87.6%; in experiment [9] it was 64.6%; in experiment [10] it was 133%.
Take `COc1cccc2nc(Nc3cccc(NC(=O)c4ccc(CN5CCCN(C)CC5)c(C(F)(F)F)c4)c3)ccc12`: the growth in experiment [1] was -97.9% (active); in experiment [2], -70.5% (active); in experiment [3], -100% (active); in experiment [4], -74.7% (active); in experiment [5], -83.6% (active); in experiment [6] it was -83.5% (active). In addition, the growth is -67.5% (active) in experiment [7], -75.6% (active) in experiment [8], -84.9% (active) in experiment [9] and -56.9% (active) in experiment [10].
With `Cc1ccc([N+](=O)[O-])c(C(=O)Nc2ccc(-c3ccc4c(c3)NC(=O)/C4=C\c3ccc[nH]3)cc2)c1`, the growth in [1] is 21%; in experiment [2] it was 52%; in experiment [3], 48.9%; in experiment [4], 86%; in [5] it was 0.658% (active); in [6] it was 109%. In addition, the growth in [7] was 39.5%; in [8] it was 47%; in experiment [9] it was 61.6%; in [10], 8.99% (active).
As for `O=C1Nc2cc(Cl)ccc2/C1=C/c1cccc(OCc2ccc(Br)cc2F)c1`, the growth in experiment [1] was 28.5%; in [2], 37.4%; in experiment [3], 54%; in experiment [4], 11.1%; in [5], 0.927% (active); in experiment [6], 6.98% (active). Also, the growth in experiment [7] was -2.73% (active); in experiment [8] it was 29.7%; in experiment [9], 17.9%; in experiment [10], 3.13% (active).
Consider `O=C1CCC(N2Cc3c(NCc4ccc(-c5ccccc5)cc4)cccc3C2=O)C(=O)N1` (stereo not given), for which the growth in experiment [1] was 72.9%; in [2] it was 55.1%; in experiment [3], 77.2%; in experiment [4], 74.4%; in experiment [5] it was 36.4%; in experiment [6] it was 24.3%. Further, the growth in experiment [7] was 82.7%; in experiment [8] it was 71.6%; in experiment [9] it was 70.8%; in experiment [10], 82%.
As to `CC(=O)c1ccc(Nc2nc(SC(C)C)nc(-c3ccccc3)c2C#N)cc1`, the growth is 22.4% in experiment [1]; -25.1% (active) in experiment [2]; 24.2% in experiment [3]; -27.8% (active) in experiment [4]; 20.2% in [5]; -15.8% (active) in experiment [6]. In addition, the growth in experiment [7] was 64.6%; in experiment [8], 57.3%; in experiment [9] it was -56.6% (active); in experiment [10] it was 74.7%.
Take `Cc1ccc(-c2nc3ccc(C(=O)N=Nc4c(O)[nH]c5ccc(Cl)cc45)cc3[nH]2)cc1`: the growth was -83.8% (active) in experiment [1]; -17.6% (active) in [2]; 3.76% (active) in [3]; -73.7% (active) in experiment [4]; 4.47% (active) in [5]; -35.8% (active) in experiment [6]. Besides, the growth in [7] is -81.3% (active); in experiment [8], 28%; in experiment [9], -42.9% (active); in experiment [10] it was 3.66% (active).
